Source: PubChem BioAssay (several laboratories)
An excerpt weighted towards active compounds, which were near 32% of everything screened.
CYP2C19 inh – inhibitors of human CYP2C19; P33261; CYP2C19 Supersomes, luciferin-H EGE luminescence, 30 min; inhibition, % at 5 µM; 96,000 compounds, 21% hits; AID 778;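 active = CYP2C19 inhibition above a set limit at 5 µM in the primary screen, cut at about 50% in these data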;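 note: plate controls were negative control wells for no effect and 2.5 mM tranylcypromine positive control for full effect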
CYP2C9 activ – increases human cytochrome P450 2C9 activity; 96,000 compounds, 1.4% hits; AID 1024; recombinant CYP2C9, luciferin-H conversion, luminescence; active compounds read high; factor 1 = untreated enzyme, 0 = blocked; activation factor at 5 µM; P11712;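 active = activation factor of 2 or more for CYP2C9 at a 5 µM dose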;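 note: 0 = sulfaphenazole-blocked wells and 1 = vehicle-only wells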
Target sequence (P11712 whole entry, looked up): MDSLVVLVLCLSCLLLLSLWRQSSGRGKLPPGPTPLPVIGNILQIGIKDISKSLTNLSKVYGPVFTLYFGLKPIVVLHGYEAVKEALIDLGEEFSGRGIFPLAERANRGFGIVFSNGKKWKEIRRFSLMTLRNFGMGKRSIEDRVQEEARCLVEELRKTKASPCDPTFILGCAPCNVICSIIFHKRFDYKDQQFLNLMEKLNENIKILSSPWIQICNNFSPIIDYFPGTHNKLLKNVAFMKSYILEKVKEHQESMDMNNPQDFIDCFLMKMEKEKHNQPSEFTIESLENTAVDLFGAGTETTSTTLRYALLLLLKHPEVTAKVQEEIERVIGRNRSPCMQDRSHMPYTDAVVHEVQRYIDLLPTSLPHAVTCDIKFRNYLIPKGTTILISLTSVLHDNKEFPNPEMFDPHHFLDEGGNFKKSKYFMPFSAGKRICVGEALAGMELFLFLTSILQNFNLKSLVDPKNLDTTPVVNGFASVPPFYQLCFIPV
CYP2C9 inhib – inhibitors of human CYP2C9. CYP2C9 Supersomes, luciferin-H conversion, luminescence. 96,000 compounds, 20% hits. P11712. inhibition, % at 5 µM;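 active = blocking of liver enzyme CYP2C9 beyond about 50% at 5 µM, limit read from the data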
PostGolgi yeast – growth inhibition of a yeast mutant, post-Golgi transport screen | post-Golgi transport phenotypic cell assay | inhibition, % at 10 µM | 98,000 compounds, 0.9% hits | AID 739;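 note: yeast cells grown in 1536-well plates; yeast grown about 18 h at 30C before absorbance read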
CYP2C19 activ – cytochrome P450 2C19 (human) activation; P33261; recombinant CYP2C19, luciferin-H EGE luminescence; active compounds read high; 0 = fully inhibited enzyme, 1 = untreated enzyme; activation factor at 5 µM; 96,000 tested, under 10 active; AID 1025;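 active = activation factor of at least 2 at 5 µM in the primary screen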;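 note: 0 = wells with 2.5 mM tranylcypromine and 1 = vehicle-only wells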
PostGolgi ctrl – inhibits growth of the yeast control strain | inhibition, % at 10 µM | AID 738 | 98,000 compounds, 5% hits | efflux-deficient yeast background strain, growth absorbance A615, 16 h
Numbers without * were called inactive; . = no result given. Cut-off read from the data, not from the text of the source, unless noted: active = inhibition above about 30%; inactive = the rest.

SMILES	CYP2C19 inh	CYP2C9 activ	CYP2C9 inhib	PostGolgi yeast	CYP2C19 activ	PostGolgi ctrl
CC1(c2ccccc2)CC(C)(C)N(C(=O)C2CCCO2)c2ccccc21 (stereo unspecified)	77*	0.3	66*	-4	0.2	66*
CCOc1ccc2nc(NC(=O)c3cnc(C)cn3)sc2c1	35	0.6	40	-4	0.7	-6
CC(C)C(=O)NCCCc1ccccc1	24	0.9	9	-2	0.8	-1
O=C(Nc1cc(Cl)cc(Cl)c1)C1CCC(=O)N1Cc1ccccc1Cl (stereo unspecified)	96*	0.1	91*	-7	0	11
Cc1nn(CCOc2ccccc2)c(=O)n1-c1c(F)cccc1F	85*	1.5	-53	-7	0.1	6
COc1cc(=O)n(C)c2ccccc12	-4	1.2	-20	5	1	7
COC(=O)c1cn(N(C)c2ncc(C(F)(F)F)cc2Cl)c(=O)c2ccccc12	98*	0	100*	-7	0	22
O=C(CSc1nnnn1Cc1ccccc1)Nc1ccc2c(c1)OCO2	32	0.6	39	16	0.7	6
CCOC(=O)CCCOC(=O)c1ccc(S(=O)(=O)N(C)C)cc1	.	.	.	-4	.	-9
Cc1nnc(N2CCOCC2)c2ccccc12	-7	1.1	-8	-3	1.1	1
COc1ccc(-c2nnc(-c3ccc(Br)o3)o2)cc1OC	56*	0.7	31	-5	0.4	11
CCOc1ccc2nc(NC(=S)N(C)C)sc2c1	28	0.7	35	2	0.7	21
CC1(C)NC(=O)N(CCCOc2ccc(Br)cc2Cl)C1=O	92*	0.5	51*	-3	0.1	6
Cc1cc(Cl)c(S(=O)(=O)NC2CCCC2)cc1OCC(=O)NC1CCCCC1	52*	0.6	44	4	0.5	11
Cn1c(NC(=O)C(C)(C)Oc2ccc(Cl)cc2)cc(=O)n(C)c1=O	98*	0.8	25	2	0	22
O=S(=O)(c1cccc(-c2cn3cccnc3n2)c1)N1CCCCCC1	47	0.7	32	8	0.5	13
O=C(O)c1ccc(NCc2ccc3c(c2)OCO3)cc1	-2	1.1	-8	11	1	-6
CC(Sc1nc(N2CCOCC2)nc(N2CCOCC2)n1)C(=O)Nc1ccccc1 (stereo unspecified)	32	0.2	79*	1	0.7	-3
O=C(CN1C(=O)COc2ccccc21)N1CCc2ccccc21	57*	0.6	42	-1	0.4	15
O=C(/C=N/O)NCCCn1ccnc1	5	1	4	-3	0.9	5
COc1ccc(-c2cc(C(=O)N/N=C/c3ccc4c(c3)OCO4)c3ccccc3n2)c(OC)c1	66*	0.1	88*	37*	0.3	72*
CS(=O)(=O)N1CCCC(C(=O)NCCCN2CCc3ccccc3C2)C1 (stereo unspecified)	13	1.2	-15	1	0.9	-2
COC(=O)CSc1nc2ccccc2o1	3	0.9	11	4	1	-3
Cn1c(SCc2nc3ccccc3c(=O)[nH]2)nnc1-c1ccco1	51*	1	-4	-1	0.5	2
CC(Oc1ccccc1)C(=O)Nc1cccc(F)c1 (stereo unspecified)	38	0.8	24	1	0.6	-6
SMILES	CYP2C19 inh	CYP2C9 activ	CYP2C9 inhib	PostGolgi yeast	CYP2C19 activ	PostGolgi ctrl
COc1cccc(C(=O)Nc2ccc(N(C)C)cc2)c1OC	26	1.4	-41	0	0.7	7
COc1ccc(S(=O)(=O)N(Cc2cc3cc(C)ccc3[nH]c2=O)CC2CCCO2)cc1 (stereo unspecified)	25	0.4	60*	6	0.7	6
CCn1c(CCNC(=O)c2ccc(Cl)c(Cl)c2)nnc1SCCOc1ccc(OC)cc1	13	0.8	22	-2	0.9	19
CCOC(=O)C1CCN(C(=O)CCc2c(C)nc3c(-c4ccc(F)cc4)c(C)nn3c2C)CC1	9	0.9	12	-5	0.9	14
CCOC(=O)n1c(=O)oc2ccccc21	2	1	4	-20	1	5
CCC(CC)c1nnc(NC(=O)c2c(-c3ccccc3)noc2C)s1	19	0.4	58*	-1	0.8	7
